Experimental data published in PubChem BioAssay (EPA / NIEHS).
Inconclusive results are not listed. The source made the active and inactive calls. How the source made its calls, unless noted: active means hit-call score of the fitted dose curve at least 0.9, where 1 is the maximum; inactive means score below 0.9.

How the values were obtained:
[1] = read-out: Monokine induced gamma interferon (MIG), CXCL9 (gene 4283); assay: BSK_3C_MIG: BioMAP Diversity Plus: 3C Assay for Monokine induced gamma interferon (MIG) Biomarker Activity (AID 2283021); settings: primary human endothelial cells (HUVEC); actives raise or lower the signal
In short: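 ELISA measurement of MIG in human umbilical vein endothelial cells 24 h after treatment. Cytotoxicity tracked by SRB staining in parallel cultures; gain or loss of signal fitted relative to DMSO.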

[2] = molecular target: human Vitamin D Receptor (VDR), VDR (gene 7421) (UniProt P11473); assay: ATG_VDR_TRANS: Attagene TRANS-FACTORIAL HepG2 Assay for human Vitamin D Receptor (VDR) (AID 2283022; active means hit-call score of the fitted dose curve at least 0.9, where 1 is the maximum)
In short: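 Fluorescence of labelled reporter cDNA fragments, resolved by capillary electrophoresis, gives mRNA induction after 24 h treatment of HepG2 cells carrying transfected Gal4-fusion reporter units. Activity is fitted in the positive direction with DMSO as baseline.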

[3] = BSK_3C_SRB: Viability Assessment in the BioMAP Diversity Plus: 3C Assay (AID 2283023); settings: primary human endothelial cells (HUVEC);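 further: fitted both ways against DMSO so a hit may be signal rise or drop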
In short: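 Cells were dosed with chemical, cultured 24 h, fixed with 10% TCA, stained with 0.1% SRB and read at 560 nm. Human umbilical vein endothelium was used; DMSO served as negative control and baseline.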

[4] = read-out: Matrix Metallopeptidase 1 (MMP1), MMP1 (gene 4312); assay: BSK_BE3C_MMP1: BioMAP Diversity Plus: BE3C Assay for Matrix Metallopeptidase 1 (MMP1) Biomarker Activity (AID 2283024); settings: primary human bronchial epithelial cells; actives raise or lower the signal
In short: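 ELISA measurement of MMP-1 after 24 h compound exposure of primary human bronchial epithelial cells. Changes in either direction fitted relative to DMSO; parallel SRB staining checked overt cytotoxicity.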

[5] = BSK_3C_Vis: BioMAP Diversity Plus: 3C Assay for Morphology Visualization (AID 2283025); settings: primary human endothelial cells (HUVEC);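 further: fitted both ways so gain or loss versus DMSO counts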
In short: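 Light-microscopy visualization of HUVEC cultures at 24 h post-treatment, with DMSO as baseline for bidirectional fitting.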

[6] = read-out: Pselectin, SELP (gene 6403); assay: BSK_4H_Pselectin: BioMAP Diversity Plus: 4H Assay for Pselectin Biomarker Activity (AID 2283026); settings: primary human endothelial cells (HUVEC); actives raise or lower the signal
In short: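 ELISA of surface P-selectin on HUVEC, 24 h after dosing, with parallel SRB staining (0.1% after 10% TCA fixation, 560 nm) for overt cytotoxicity. Activity fitted in both directions relative to DMSO.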

[7] = BSK_4H_SRB: Viability Assessment in the BioMAP Diversity Plus: 4H Assay (AID 2283027); settings: primary human endothelial cells (HUVEC);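 further: cells exposed to compound for 24 h before staining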
In short: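 Cytotoxicity readout: sulforhodamine B (0.1%) staining of total protein after 10% TCA fixation, measured at 560 nm in human umbilical vein endothelium at 24 h. DMSO set the baseline; fitting was bidirectional.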

[8] = BSK_BE3C_SRB: Viability Assessment in the BioMAP Diversity Plus: BE3C Assay (AID 2283028); settings: primary human bronchial epithelial cells
In short: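 Overt cytotoxicity was assessed as total protein in confluent human primary bronchial epithelial cultures 24 h after chemical addition, using 0.1% sulforhodamine B staining read at 560 nm.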

[9] = read-out: Thrombomodulin, THBD (gene 7056); assay: BSK_3C_Thrombomodulin: BioMAP Diversity Plus: 3C Assay for Thrombomodulin Biomarker Activity (AID 2283029); settings: primary human endothelial cells (HUVEC); actives raise or lower the signal
In short: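 ELISA measurement of thrombomodulin on HUVEC surface 24 h after chemical dosing; activity fitted in both directions relative to DMSO vehicle.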

[10] = read-out: Urokinase-type plasminogen activator receptor (uPAR), PLAUR (gene 5329); assay: BSK_4H_uPAR: BioMAP Diversity Plus: 4H Assay for Urokinase-type plasminogen activator receptor (uPAR) Biomarker Activity (AID 2283030); settings: primary human endothelial cells (HUVEC); actives raise or lower the signal
In short: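 Chemicals are dosed onto human vascular endothelial primary cells (umbilical vein). After 24 h, uPAR is read by ELISA. Gain or loss of signal is fitted relative to DMSO.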

[11] = read-out: Vascular cell adhesion molecule 1 (VCAM1), VCAM1 (gene 7412); assay: BSK_4H_VCAM1: BioMAP Diversity Plus: 4H Assay for Vascular cell adhesion molecule 1 (VCAM1) Biomarker Activity (AID 2283033); settings: primary human endothelial cells (HUVEC); actives raise or lower the signal;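 further: cell-surface VCAM-1 protein measured by ELISA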
In short: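 VCAM-1 ELISA read 24 h after chemical dosing of HUVEC in the BioMAP 4H system, with gain or loss of signal fitted relative to DMSO. Parallel SRB staining (560 nm) checked overt cytotoxicity.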

[12] = read-out: Interferon-gamma inducible Protein 10 (IP10), CXCL10 (gene 3627); assay: BSK_BE3C_IP10: BioMAP Diversity Plus: BE3C Assay for Interferon-gamma inducible Protein 10 (IP10) Biomarker Activity (AID 2283034); settings: primary human bronchial epithelial cells; actives raise or lower the signal
In short: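 IP-10 quantified by ELISA in human primary bronchial epithelial cell cultures at 24 hours post-dosing. Gain or loss of signal fitted relative to DMSO; parallel SRB staining assessed overt cytotoxicity.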

[13] = read-out: Monokine induced gamma interferon (MIG), CXCL9 (gene 4283); assay: BSK_BE3C_MIG: BioMAP Diversity Plus: BE3C Assay for Monokine induced gamma interferon (MIG) Biomarker Activity (AID 2283035); settings: primary human bronchial epithelial cells; actives raise or lower the signal
In short: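 hu bronchial epithelial 1° cells, 24 h cpd; MIG by ELISA; bidirectional fit, DMSO = baseline.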

[14] = read-out: Transforming growth factor beta 1 (TGFb1), TGFB1 (gene 7040); assay: BSK_BE3C_TGFb1: BioMAP Diversity Plus: BE3C Assay for Transforming growth factor beta 1 (TGFb1) Biomarker Activity (AID 2283036;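 further: TGF-b1 protein level measured by ELISA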); settings: primary human bronchial epithelial cells; actives raise or lower the signal
In short: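 ELISA readout of TGF-b1 from human lung bronchial epithelial primary cells, taken 24 h post-treatment. Gain or loss of signal fitted relative to DMSO baseline, with parallel SRB staining for overt cytotoxicity.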

[15] = read-out: Plasminogen activator inhibitor-1 (PAI1), SERPINE1 (gene 5054); assay: BSK_BE3C_PAI1: BioMAP Diversity Plus: BE3C Assay for Plasminogen activator inhibitor-1 (PAI1) Biomarker Activity (AID 2283037); settings: primary human bronchial epithelial cells; actives raise or lower the signal
In short: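 PAI-1 was measured by ELISA in human primary bronchial epithelial cultures 24 h after chemical dosing, with cytotoxicity checked by SRB total-protein staining in parallel cultures. Activity was fitted in both directions relative to DMSO.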

[16] = read-out: urokinase plasminogen activator (uPA), PLAU (gene 5328); assay: BSK_BE3C_uPA: BioMAP Diversity Plus: BE3C Assay for urokinase plasminogen activator (uPA) Biomarker Activity (AID 2283038); settings: primary human bronchial epithelial cells; actives raise or lower the signal;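 further: uPA protein level quantified by ELISA in cell cultures; uPA read one day after compound addition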
In short: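 Measured by ELISA: uPA from human primary bronchial epithelial cells 24 h after chemical treatment. Values derive from bidirectional curve fitting with DMSO serving as negative control. Total protein by SRB staining in parallel wells flagged overt cytotoxicity.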

[17] = read-out: Urokinase-type plasminogen activator receptor (uPAR), PLAUR (gene 5329); assay: BSK_BE3C_uPAR: BioMAP Diversity Plus: BE3C Assay for Urokinase-type plasminogen activator receptor (uPAR) Biomarker Activity (AID 2283039); settings: primary human bronchial epithelial cells; actives raise or lower the signal;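 further: cells exposed to compound for one day before measurement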
In short: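 uPAR levels were measured by ELISA after 24 h compound treatment of primary human bronchial epithelial cells, fitted in both directions relative to DMSO. Parallel SRB staining served as the cytotoxicity read-out.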

[18] = read-out: Interleukin-6 (IL6), IL6 (gene 3569); assay: BSK_CASM3C_IL6: BioMAP Diversity Plus: CASM3C Assay for Interleukin-6 (IL6) Biomarker Activity for (AID 2283040); settings: primary human coronary artery smooth muscle cells; actives raise or lower the signal
[19] = read-out: Tissue plasminogen activator (tPA), PLAT (gene 5327); assay: BSK_BE3C_tPA: BioMAP Diversity Plus: BE3C Assay for Tissue plasminogen activator (tPA) Biomarker Activity (AID 2283041); settings: primary human bronchial epithelial cells; actives raise or lower the signal;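 further: tPA level quantified by ELISA one day after compound addition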
In short: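 tPA measured by ELISA 24 h after dosing human primary bronchial epithelial cells (BE3C system). Changes in either direction were fitted against DMSO. Parallel cultures were stained with SRB to flag overt cytotoxicity.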

[20] = read-out: Interleukin-8 (IL8), CXCL8 (gene 3576); assay: BSK_CASM3C_IL8: BioMAP Diversity Plus: CASM3C Assay for Interleukin-8 (IL8) Biomarker Activity (AID 2283042); settings: primary human coronary artery smooth muscle cells; actives raise or lower the signal;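 further: IL-8 protein level quantified by ELISA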

Measured: AC50

human Vitamin D Receptor (VDR), VDR (gene 7421), sequence (P11473 whole entry, looked up, the tested form may be a part): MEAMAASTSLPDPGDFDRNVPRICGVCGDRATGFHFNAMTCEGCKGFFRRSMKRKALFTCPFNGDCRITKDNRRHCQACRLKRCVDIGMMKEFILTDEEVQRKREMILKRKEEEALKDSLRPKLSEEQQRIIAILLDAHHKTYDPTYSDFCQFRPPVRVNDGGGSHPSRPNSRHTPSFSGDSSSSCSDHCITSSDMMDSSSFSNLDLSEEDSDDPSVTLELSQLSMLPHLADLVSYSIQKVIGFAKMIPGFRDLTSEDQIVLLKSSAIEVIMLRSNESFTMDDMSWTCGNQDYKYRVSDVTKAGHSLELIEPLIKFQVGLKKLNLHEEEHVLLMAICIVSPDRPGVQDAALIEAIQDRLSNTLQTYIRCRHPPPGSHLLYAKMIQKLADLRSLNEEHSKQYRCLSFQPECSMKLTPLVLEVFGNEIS

C=CCOCC(O)CCl (centres undefined)
inactive: all assays above

O=c1c2ccccc2oc2ccccc12
active: [4] 139 nM
not listed: [2]
inactive: all other assays above

CC1OC1C1CCC2(C)OC2C1 (centres undefined)
active: [10] 90.7 nM
not listed: [2]
inactive: all other assays above

CCO[Si](CCCN=C=O)(OCC)OCC
inactive: all assays above

CC(=O)Oc1ccc(C(C)=O)cc1
inactive: [2]

CCCCCCC1(C)CCC(=O)O1 (centres undefined)
inactive: [2]

c1cc(N(CC2CO2)CC2CO2)ccc1OCC1CO1 (centres undefined)
inactive: [2]

O=C1CCCCCN1SSN1CCCCCC1=O
inactive: [2]

CCCCCc1ccc(Cl)cc1
inactive: [2]

CCN(Cc1cccc(S(=O)(=O)O)c1)c1ccc(C(=C2C=CC(=[N+](CC)Cc3cccc(S(=O)(=O)[O-])c3)C=C2)c2ccccc2)cc1
inactive: [2]

C=CC(=O)OCCOC1C2CCC1C1CC=CC12 (centres undefined)
inactive: [2]

Nc1ccc(N=Nc2ccccc2)c(N)n1
inactive: [2]

CCO[Si](C)(OCC)OCC
not listed: [2] | [5] | [14]
inactive: all other assays above

CC(=O)CC(N)=O
inactive: [2]

CCCCC/C=C\CCC=O
inactive: [2]

CCC(C)(C)C1CCCCC1OC(C)=O (centres undefined)
inactive: [2]

OC1CCCC1
inactive: [2]

CCC(=O)Oc1ccc(/C(CC)=C(\CC)c2ccc(OC(=O)CC)cc2)cc1
inactive: [2]

CN(C)c1ccc(N=Nc2ccccc2C(=O)O)cc1
inactive: [2]

C=C[Si](OC(C)=O)(OC(C)=O)OC(C)=O
not listed: [2] | [5] | [14]
inactive: all other assays above

CC[C@H]1OC(=O)[C@H](C)[C@@H](O[C@H]2C[C@@](C)(OC)[C@@H](O)[C@H](C)O2)[C@H](C)[C@@H](O[C@@H]2O[C@H](C)C[C@H](N(C)C)[C@H]2O)[C@](C)(O)C[C@@H](C)C(=NOCOCCOC)[C@H](C)[C@@H](O)[C@]1(C)O
inactive: [2]

CC(C)(C)C(=O)C=Cc1ccc(Cl)cc1
inactive: [2]

O=S(=O)(O)c1ccccc1C=Cc1ccc(-c2ccc(C=Cc3ccccc3S(=O)(=O)O)cc2)cc1
inactive: [2]

Cc1cc(C)c(C)c(O)c1
inactive: [2]

Cc1cccc(N(C)C(=S)Oc2ccc3ccccc3c2)c1
inactive: [2]

O=S(=O)(Oc1ccc(Cl)cc1Cl)c1ccccc1
inactive: [2]

CCCCCCCCCCCSCC(=O)O
inactive: [2]

Cc1ccc(N)c([N+](=O)[O-])c1
inactive: [2]

C=CC(C)(CCC=C(C)C)OC(=O)CC(C)C (centres undefined)
inactive: [2]

O=Cc1ccc(CO)o1
inactive: [2]

C=C(C)c1cccc(C(C)(C)N=C=O)c1
inactive: [2]

CCOC(=O)CC
inactive: [2]

O=C(c1ccccc1)c1ccc(O)c(O)c1O
inactive: [2]

COC(F)(F)C(F)(C(F)(F)F)C(F)(F)F
inactive: [2]

COC(=O)/C=C/C(C)=C\C=C\C(C)=C\C=C\C=C(C)\C=C\C=C(C)\C=C\C(=O)O
inactive: [2]

O=C1CCCC(=O)O1
inactive: [2]

FC(F)=C(F)OC(F)(F)C(F)(F)C(F)(F)F
inactive: [2]

CC=CC(F)(F)C(F)(F)C(F)(F)F
inactive: [2]
